Experimental findings from the OligoGym collection are described below.
Further: reference of the scale not given here.

One assay concerns the target OMD. Briefly: pooled miR-30 sensor sort-seq; sequence = guide strand. The following applies: shRNA.
TTGTGTGACATTCTTAGAGTAT yielded a sensor-assay potency score (higher = more potent) of -0.365.

Consider TTTGTTGTGTCCAACACTGAGT, for which the sensor-assay potency score (higher = more potent) is -0.557.

Take TATAGGTTTTGTGAAGTCGTAA: the sensor-assay potency score (higher = more potent) was -0.621.

Turning to TTCATTGTAACCAAGAAGGAGT, the sensor-assay potency score (higher = more potent) is -0.273.

On to TTAGTTGTATTGTTTGACCATT, for which the sensor-assay potency score (higher = more potent) was -0.906.

Sequence TTGGTCATAGTCTTCATCCCAC gave a sensor-assay potency score (higher = more potent) of -0.0587.

TATTTCATTATTTTGTAGGTAT came in with a sensor-assay potency score (higher = more potent) of 0.614.

As to TTTGTCGAAGTATTTTTCGGGT, the sensor-assay potency score (higher = more potent) was -0.262.

Take TTGTAGTAGATTTGGAAGCTTA: the sensor-assay potency score (higher = more potent) is -0.257.

Sequence TTAAATTCAATTCTGATCTTAT gave a sensor-assay potency score (higher = more potent) of -0.256.

Sequence TTTGAGTAAGTTCTAATCCTAT returned a sensor-assay potency score (higher = more potent) of -0.412.

For TAGTGCTTCGTTGTTCACCATA, the sensor-assay potency score (higher = more potent) was -1.2.

The target of the next assay is OPRK1. The assay is described as above. The following applies: shRNA.
Consider ATGACATCGACGTCTTCCCTGA, for which the sensor-assay potency score (higher = more potent) is -0.669.

In the case of ATCACGAACATGACCAGCGAGT, the sensor-assay potency score (higher = more potent) is -1.24.

Turning to TATCGGATGATCACGAACATGA, the sensor-assay potency score (higher = more potent) was -0.746.

In turn, TATCTTGCACAGCACATCCCCA had a sensor-assay potency score (higher = more potent) of -0.82.

With TTGCTGTCTTCATCTTTGTGTA, the sensor-assay potency score (higher = more potent) was -0.644.

For the sequence TAGCTGGAGAGAGCAGCTGTGC, the sensor-assay potency score (higher = more potent) was -1.45.

Take TTACTATCTTGCACAGCACATC: the sensor-assay potency score (higher = more potent) was -1.6.

Consider AATAGCTGGAGAGAGCAGCTGT, for which the sensor-assay potency score (higher = more potent) is 0.381.

Turning to TTTCGGACTCTGCTAGTGCTCT, the sensor-assay potency score (higher = more potent) was -0.953.

TTGTAGTAACTAAAGCATCTGC had a sensor-assay potency score (higher = more potent) of -0.405.

Sequence TTCATGAAGAGGTCCCACCAGG had a sensor-assay potency score (higher = more potent) of -0.714.

Consider TTGGTTGCTGTCTTCATCTTTG, for which the sensor-assay potency score (higher = more potent) is -0.766.
